phage Ecoli inh – growth loss of phage-infected E. coli, primary screen, RecBCD inhibitor project, absorbance, with phage, HTS; hit rate 0.26% among 360,000; AID 651602, 2012; inhibition, % at 11.9 µM; in the data active = inhibition above about 11%
Tat transport – E. coli Tat export inhibitors, primary screen, MC4100, TorA-mCherry reporter, fluorescence, single point | hit rate 0.036% among 340,000 | inhibition, % at 10 µM;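 active = mean replicate inhibition at least 50% and at least half of replicates individually reaching 50%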;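 note: exported cargo escapes ClpAP degradation while cytoplasmic cargo is degraded and loses fluorescence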
Calb FLC – C. albicans growth inhibition with fluconazole, primary screen, CaCi-2 strain, Alamar Blue fluorescence; C. albicans CaCi-2 (fluconazole-resistant clinical isolate) + fluconazole, 48 h; hit rate 0.57% among 300,000; AID 1979, 2009; growth inhibition, % (concentration not given with the values);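 active = growth inhibition above about 58% in most replicates, limit read from the data, passing the limit was not always enough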;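 note: all wells also contain fluconazole at 8 µg/ml as a sub-toxic cotreatment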
E coli growth-1 – E. coli growth inhibition, primary screen, OD600; Escherichia coli growth, 23 h; active compounds read low; OD600 absorbance (test concentration not listed); hit rate 0.21% among 330,000;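 active = OD600 absorbance below the run mean of sample wells minus 3.6 SD, in any replicate, cut at about 0.56 in these data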
AddAB inh – growth inhibition of E. coli expressing H. pylori AddAB, primary screen, AddAB inhibitor project, absorbance; inhibition, % at 11.9 µM; hit rate 0.29% among 330,000; in the data active = inhibition above about 12%
E coli growth-2 – E. coli V3065 growth inhibition, primary screen, counter-screen for AddAB inhibitor project, absorbance, OD600; 18 h; inhibition, % at 11.9 µM; hit rate 0.27% among 330,000; AID 449728, 2010;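 active = inhibition above the campaign's mean inhibition across all tested compounds plus 3 SD, cut at about 9.9% in these data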;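 note: uninfected addAB+ strain grown without phage in ampicillin broth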
AddAB confirm – growth loss of phage-infected E. coli expressing H. pylori AddAB, confirmation, AddAB inhibitor project, absorbance, E. coli V3065, T4 phage, triplicate. shares compounds with AddAB inh. OD; T4 phage with gene 2 nonsense mutations. hit rate 64% among 880. inhibition, % at 11.9 µM;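 active = mean inhibition above a set limit taken from the earlier primary screen, cut at about 13% in these data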;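 note: higher means less bacterial growth since AddAB block lets phage replicate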
RecBCD counter – growth loss of RecBCD+ E. coli with mutant T4 phage, counter-screen for AddAB inhibitor project, absorbance, V66 E. coli; inhibition, % at 11.9 µM; OD growth; hit rate 73% among 880; shares compounds with AddAB inh;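 active = mean inhibition above the mean of solvent-only control wells plus 3 SD, cut at about 4% in these data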;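 note: optical density read after an 18 h incubation at 37 °C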
bact viab count – bacterial viability inhibition counter-screen, confirmation, counter-screen for AddAB inhibitor project, absorbance | absorbance (AddAB counterscreen) | inhibition, % at 11.9 µM | AID 488956, 2010 | shares compounds with AddAB inh | hit rate 35% among 880; in the data active = inhibition above about 25%
RecBCD conf – growth loss of phage-infected RecBCD+ E. coli, confirmation, RecBCD inhibitor project, absorbance, E. coli V66, T4 gene 2 phage; shares compounds with phage Ecoli inh; E. coli V66 + T4 2- phage, growth OD; inhibition, % at 11.9 µM; hit rate 45% among 890;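 active = mean inhibition over triplicates exceeding the hit threshold derived in the original primary screen, cut at about 11% in these data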
Ecoli viability – E. coli viability inhibition, counter-screen for RecBCD inhibitor project, absorbance, high throughput; shares compounds with phage Ecoli inh; absorbance (OD) growth; inhibition, % at 11.9 µM; hit rate 29% among 890; AID 651983, 2013; in the data active = inhibition above about 20%;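 note: E. coli strain V66 grown with compound alone and no phage infection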
AddAB phage OD – growth loss of phage-infected AddAB-carrying E. coli, confirmation, counter-screen for RecBCD inhibitor project, absorbance, E. coli V3065, T4 phage; shares compounds with phage Ecoli inh; hit rate 45% among 890; inhibition, % at 11.9 µM; AID 651984, 2013; E. coli expressing H. pylori AddAB + T4 phage, OD growth; gene 2 mutant T4, recBCD-deleted host;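 active = mean inhibition above the solvent-only control wells' mean plus 3 SD, cut at about 22% in these data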;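 note: higher means less bacterial growth from phage killing when AddAB is blocked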
A number is an active result. This is a sample that favours compounds with a hit; in the whole collection about 0.9% have one here.

CCCCn1c(=O)[nH]c2ccccc21 was read as phage Ecoli inh inactive, Tat transport inactive, Calb FLC inactive, E coli growth-1 inactive, AddAB inh 13.9, E coli growth-2 inactive, AddAB confirm inactive, RecBCD counter inactive and bact viab count inactive.
Screening Cc1c(Br)c([N+](=O)[O-])nn1C(C)C(=O)NCc1ccco1 (stereo not drawn) returned phage Ecoli inh inactive, Tat transport inactive, Calb FLC inactive, E coli growth-1 inactive, AddAB inh 16.8, E coli growth-2 inactive, AddAB confirm 17.4, RecBCD counter inactive and bact viab count inactive.
For CN1CCN(c2ccc([N+](=O)[O-])cc2C=NNC(=O)c2cccc([N+](=O)[O-])c2)CC1 the results were E coli growth-1 inactive.
For COc1cc(C(=O)Oc2cccc(C=NNC(=O)c3cc(C)[nH]n3)c2)cc(OC)c1OC the results were E coli growth-1 inactive.
FC(F)(F)c1cnc(NN=Cc2ccncc2)c(Cl)c1 was read as E coli growth-1 inactive.
`COc1cc(Cc2cnc(N)nc2N)cc(OC)c1OC` gave phage Ecoli inh 100.6, Tat transport inactive, E coli growth-1 0.064, AddAB inh 99.0, E coli growth-2 99.7, AddAB confirm 98.2, RecBCD counter 99.8, bact viab count 100.0, RecBCD conf 101.3, Ecoli viability 102.3 and AddAB phage OD 101.5.
Screening Oc1ccc(CN2CCN(c3ccccc3)CC2)c2cccnc12 returned Tat transport inactive, Calb FLC inactive, E coli growth-1 inactive, AddAB inh inactive and E coli growth-2 inactive.
Screening COc1ccccc1NC(=O)C(C#N)=Cc1c(C)nn(-c2ccc(F)cc2)c1Cl returned E coli growth-1 inactive.
NC(=S)N/N=C/c1ncc(C(F)(F)F)cc1Cl was read as Tat transport inactive, Calb FLC inactive, AddAB inh 23.3, E coli growth-2 18.3, AddAB confirm 17.7, RecBCD counter 17.7 and bact viab count inactive.
`Cn1c(NC(=O)C=Cc2c(F)cccc2Cl)cc(=O)n(C)c1=O` gave E coli growth-1 inactive.
For Cc1ccc(S(=O)(=O)N=C(c2ccccc2)N2CCOCC2)c(C)c1 the results were E coli growth-1 inactive.
Screening O=C(NCCCn1ccnc1)C(=O)NCC(c1cccnc1)N1CCN(c2ccccc2)CC1 (stereo not drawn) returned phage Ecoli inh inactive, Tat transport inactive, Calb FLC inactive, E coli growth-1 inactive, AddAB inh 96.9, E coli growth-2 97.5, AddAB confirm inactive, RecBCD counter inactive and bact viab count inactive.
COc1ccc(C(=O)N/N=C(\C)c2ccccn2)cc1OC was read as phage Ecoli inh inactive, Tat transport inactive, Calb FLC inactive, AddAB inh inactive and E coli growth-2 inactive.
`CCN1/C(=C/C=C/c2sc3ccccc3[n+]2CC)Sc2ccccc21` gave Tat transport inactive, Calb FLC inactive, AddAB inh 12.6, E coli growth-2 inactive, AddAB confirm 61.4, RecBCD counter 9.1 and bact viab count inactive.
O=C(O)c1ccc(NC(=S)NCc2ccccc2)cc1 was read as phage Ecoli inh inactive, Tat transport inactive, Calb FLC inactive, E coli growth-1 inactive, AddAB inh inactive and E coli growth-2 inactive.
For Nc1nn2c(-c3ccccc3)cc(=O)[nH]c2c1N=Nc1ccc(O)cc1 the results were phage Ecoli inh inactive, Tat transport inactive, Calb FLC inactive, E coli growth-1 inactive, AddAB inh 18.6, E coli growth-2 10.3, AddAB confirm 26.6, RecBCD counter inactive and bact viab count inactive.
For CCOC(=O)N=Nc1c(O)n(CC(=O)OC)c2ccccc12 the results were phage Ecoli inh inactive, Tat transport inactive, Calb FLC inactive, E coli growth-1 inactive, AddAB inh inactive and E coli growth-2 inactive.
For Cc1ccnc(NC(=O)c2ccc([N+](=O)[O-])o2)c1 the results were phage Ecoli inh 13.0, Tat transport inactive, Calb FLC inactive, E coli growth-1 inactive, AddAB inh 27.1, E coli growth-2 33.2, AddAB confirm 99.2, RecBCD counter 9.8, bact viab count 30.4, RecBCD conf inactive, Ecoli viability inactive and AddAB phage OD 74.8.
For Cc1cc(C)nc(NS(=O)(=O)c2ccc(NC(=O)Cc3ccccc3)cc2)n1 the results were phage Ecoli inh inactive, Tat transport inactive, Calb FLC inactive, E coli growth-1 inactive, AddAB inh inactive and E coli growth-2 inactive.
Screening O=C(Cn1cnc2ccccc21)Nc1ccc(SC(F)F)cc1 returned phage Ecoli inh 16.9, Tat transport inactive, Calb FLC inactive, E coli growth-1 inactive, AddAB inh 15.0, E coli growth-2 13.2, AddAB confirm inactive, RecBCD counter 13.2, bact viab count inactive, RecBCD conf inactive, Ecoli viability inactive and AddAB phage OD inactive.

High-throughput results: PubChem BioAssay, several laboratories
